# From the supplement of paper PMC4022240
# ± gives the standard deviation.
# How the values were obtained:
# Experiment in all cases: peptide microarray binding signal (635 nm), min-max normalized on array (fraction of array maximum); higher = stronger binding
# [1] = biological target: T1, HaloTag-ATRX ADD domain (163-292)
# T1 chain: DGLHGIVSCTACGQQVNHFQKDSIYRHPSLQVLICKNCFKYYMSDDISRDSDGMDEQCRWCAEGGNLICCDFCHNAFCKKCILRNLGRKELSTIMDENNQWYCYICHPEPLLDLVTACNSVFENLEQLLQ
# Procedure, shortened: (§1)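 Two probe formats were used for 1 h at 4°C: biotin-labelled HaloTag reader fusions (10 nM to 1 μM) with streptavidin-Alexa Fluor 647, and rabbit histone antibodies (1:10,000 to 1:2,000) with anti-rabbit Alexa 647. Both were applied to nitrocellulose arrays of histone 13-mer peptide–cellulose conjugates printed in triplicate with a Cy3 tracer and blocked overnight at 4°C. Signal was read at 635 nm and misprints at 532 nm on an Axon GenePix 4000B. Binding signal is expressed as the triplicate-spot mean intensity, min-max scaled for each library.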
# [2] = biological target: HaloTag-ING2 PHD (mouse Ing2 200-280)
# Procedure, shortened: as §1
# [3] = biological target: anti-H3K4me3 antibody ab8580
# Procedure, shortened: as §1
# [4] = biological target: anti-H3K9me3 antibody ab8898
# Procedure, shortened: as §1
# [5] = peptide region: H4 1-13, peptide modifications: H4K12ac, binder concentration: 1:2,000 dilution
# [6] = peptide region: H4 1-13, peptide modifications: H4K12ac, binder concentration: 1:10,000 dilution
# [7] = peptide region: H4 1-13, peptide modifications: H4K5ac H4K12ac, binder concentration: 1:2,000 dilution
# [8] = peptide region: H4 1-13, peptide modifications: H4K5ac H4K12ac, binder concentration: 1:10,000 dilution
# [9] = peptide region: H3 112-124, peptide modifications: H3K122ac, binder concentration: 1:2,000 dilution
# [10] = peptide region: H3 112-124, peptide modifications: H3K122ac, binder concentration: 1:10,000 dilution
# [11] = peptide region: H4 1-13, peptide modifications: H4R3cit, binder concentration: 1:2,000 dilution
# [12] = peptide region: H4 1-13, peptide modifications: H4R3cit, binder concentration: 1:10,000 dilution
# [13] = peptide region: H4 1-13, peptide modifications: H4K5ac H4K8ac H4K12ac, binder concentration: 1:2,000 dilution
# [14] = peptide region: H4 1-13, peptide modifications: H4K5ac H4K8ac H4K12ac, binder concentration: 1:10,000 dilution
binder,measurement,setting,value
SGRGKGGKGLGKG [H4 1-13 S G R G K G G K G L G Kac G],peptide microarray binding signal,"[1]; peptide region: H4 1-13, peptide modifications: H4K12ac, binder concentration: 50 nM",0.00238 ± 2.8e-05
same,peptide microarray binding signal,"[1]; peptide region: H4 1-13, peptide modifications: H4K12ac, binder concentration: 500 nM",0.00652 ± 0.001
same,peptide microarray binding signal,"[2]; peptide region: H4 1-13, peptide modifications: H4K12ac, binder concentration: 10 nM",0.00251 ± 0.00023
same,peptide microarray binding signal,"[2]; peptide region: H4 1-13, peptide modifications: H4K12ac, binder concentration: 100 nM",0.0056 ± 0.00073
same,peptide microarray binding signal,[3]; [5],0.000302 ± 1.7e-05
same,peptide microarray binding signal,[3]; [6],0.000799 ± 3.3e-05
same,peptide microarray binding signal,[4]; [5],0.000121 ± 8.7e-06
same,peptide microarray binding signal,[4]; [6],0.000577 ± 6.2e-06
SGRGKGGKGLGKG [H4 1-13 S G R G Kac G G K G L G Kac G],peptide microarray binding signal,"[1]; peptide region: H4 1-13, peptide modifications: H4K5ac H4K12ac, binder concentration: 50 nM",0.00552 ± 0.00053
same,peptide microarray binding signal,"[1]; peptide region: H4 1-13, peptide modifications: H4K5ac H4K12ac, binder concentration: 500 nM",0.0164 ± 0.0029
same,peptide microarray binding signal,"[2]; peptide region: H4 1-13, peptide modifications: H4K5ac H4K12ac, binder concentration: 10 nM",0.00352 ± 0.00063
same,peptide microarray binding signal,"[2]; peptide region: H4 1-13, peptide modifications: H4K5ac H4K12ac, binder concentration: 100 nM",0.00822 ± 0.0021
same,peptide microarray binding signal,[3]; [7],0.000547 ± 0.00012
same,peptide microarray binding signal,[3]; [8],0.00217 ± 0.00014
same,peptide microarray binding signal,[4]; [7],0.00131 ± 0.00038
same,peptide microarray binding signal,[4]; [8],0.00196 ± 8e-05
IHAKRVTIMPKDI [H3 112-124 I H A K R V T I M P Kac D I],peptide microarray binding signal,"[1]; peptide region: H3 112-124, peptide modifications: H3K122ac, binder concentration: 50 nM",0.002508 ± 1.9e-05
same,peptide microarray binding signal,"[1]; peptide region: H3 112-124, peptide modifications: H3K122ac, binder concentration: 500 nM",0.00729 ± 0.0012
same,peptide microarray binding signal,"[2]; peptide region: H3 112-124, peptide modifications: H3K122ac, binder concentration: 10 nM",0.00328 ± 0.00025
same,peptide microarray binding signal,"[2]; peptide region: H3 112-124, peptide modifications: H3K122ac, binder concentration: 100 nM",0.00475 ± 0.0007
same,peptide microarray binding signal,[3]; [9],0.00113 ± 0.00025
same,peptide microarray binding signal,[3]; [10],0.00137 ± 0.00013
same,peptide microarray binding signal,[4]; [9],0.000483 ± 2.4e-05
same,peptide microarray binding signal,[4]; [10],0.000692 ± 7.3e-06
SGRGKGGKGLGKG [H4 1-13 S G Rcit G K G G K G L G K G],peptide microarray binding signal,"[1]; peptide region: H4 1-13, peptide modifications: H4R3cit, binder concentration: 50 nM",0.00524 ± 0.00048
same,peptide microarray binding signal,"[1]; peptide region: H4 1-13, peptide modifications: H4R3cit, binder concentration: 500 nM",0.0149 ± 0.00041
same,peptide microarray binding signal,"[2]; peptide region: H4 1-13, peptide modifications: H4R3cit, binder concentration: 10 nM",0.00209 ± 0.00016
same,peptide microarray binding signal,"[2]; peptide region: H4 1-13, peptide modifications: H4R3cit, binder concentration: 100 nM",0.00468 ± 0.00014
same,peptide microarray binding signal,[3]; [11],0.00104 ± 0.00043
same,peptide microarray binding signal,[3]; [12],0.001997 ± 1.8e-05
same,peptide microarray binding signal,[4]; [11],0.00199 ± 3.7e-05
same,peptide microarray binding signal,[4]; [12],0.00161 ± 4.1e-05
SGRGKGGKGLGKG [H4 1-13 S G R G Kac G G Kac G L G Kac G],peptide microarray binding signal,"[1]; peptide region: H4 1-13, peptide modifications: H4K5ac H4K8ac H4K12ac, binder concentration: 50 nM",0.00417 ± 0.00038
same,peptide microarray binding signal,"[1]; peptide region: H4 1-13, peptide modifications: H4K5ac H4K8ac H4K12ac, binder concentration: 500 nM",0.00538 ± 0.00043
same,peptide microarray binding signal,"[2]; peptide region: H4 1-13, peptide modifications: H4K5ac H4K8ac H4K12ac, binder concentration: 10 nM",0.00418 ± 0.00011
same,peptide microarray binding signal,"[2]; peptide region: H4 1-13, peptide modifications: H4K5ac H4K8ac H4K12ac, binder concentration: 100 nM",0.00645 ± 0.00041
same,peptide microarray binding signal,[3]; [13],0.00128 ± 0.00011
same,peptide microarray binding signal,[3]; [14],0.001541 ± 1.5e-05
same,peptide microarray binding signal,[4]; [13],0.000695 ± 4.8e-05
same,peptide microarray binding signal,[4]; [14],0.001441 ± 1.4e-05
